Pf Dd2 inh: qHTS Primary assay for Inhibitors of Plasmodium falciparum Dd2 growth in vitro; P. falciparum Dd2 growth, SYBR Green, 72 h; 120,000 compounds, 4.3% hits; Potency, µM (series often up to 28.9 µM), for the others: at the highest dose activity, negative = inhibition, usual class: inhibitors; active means well fitted inhibition curve with a large enough effect;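 further: plate controls were DMSO vehicle for no effect and reference drug for full effect; nearly all actives have a fitted effect of over 65% in size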
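Infected erythrocytes (Dd2, 0.3% parasitemia, 2.5% hematocrit final) are added to compound in RPMI-1640/Albumax II medium, grown 72 h at 37C in low oxygen, then lysed with saponin/Triton-X containing SYBR Green and read by fluorescence.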
Starred values were filed as active, the others as inactive; i = inactive; [ ] = remark or other dose. Many of the other results were omitted from the sample, so hits are more common in it than they were. Potency means the concentration at half of the fitted maximal effect.

SMILES	Pf Dd2 inh
COc1ccc(C(=O)N2CCc3nc(C(C)C)nc(-c4ccc(O)cc4)c3C2)cc1	8.91µM*
O=C(Nc1ccc2c(c1)OCCO2)N1CCCCCC1CN1CCOCC1 (centres undefined)	i
COc1ccc(NC(=O)c2cc3c(N4CCSCC4)nc(C)cn3n2)cc1F	27.6%
O=C(CCCc1ccccc1)N1CCC(c2noc(-c3cnccn3)n2)C1 (centres undefined)	-3.6%[5.79 µM]
COc1ccc(-c2nc3scc(CCNS(=O)(=O)c4ccc(Oc5ccccc5)cc4)n3n2)cc1	-15.8%
Cc1ccc(NC(=O)c2cc3c(N4CCCC4)nc(C)cn3n2)cc1	-4.4%
COc1cc(NC(=O)Cn2c(N3CCN(c4ccccc4)CC3)nc(C)cc2=O)cc(OC)c1	6.31µM*
Cc1noc(C)c1Cn1cc2c3c(cccc31)[C@H](CC(C)C)N[C@H](C(=O)O)C2	i
CCn1nc(C)c(CCNC(=O)c2cccc(C3CCNC3)c2)c1C (centres undefined)	3.8%
CC(C)c1cc(C(=O)N[C@@H]2COCC[C@@H]2OCc2ccccn2)nc(N)n1	-2.5%
Cn1nccc1C(=O)N1CCCC1C(=O)Nc1cccc(-n2cccn2)c1 (centres undefined)	0.0%
N#Cc1ccccc1CN1CCc2nc(N3CCc4ccccc4C3)[nH]c(=O)c2CC1	-1.1%[5.79 µM]
CC(C)N1CCN(CCN2CC3(CCN(C(=O)CCN)CC3)OC2=O)CC1	12.4%
O=C1NCCCCCCN(Cc2cccc(OC(F)(F)F)c2)[C@H]2CCC[C@@H]12	7.08µM*
Fc1ccccc1-c1cc2c(cn1)CN(Cc1ccncc1)CCN2	i
CN1CCOc2c(C(=O)NCC[S+](C)(=O)[O-])cc(-c3ccccc3F)cc21	i
COc1ccccc1C(=O)N1CCC2(C1)C(=O)N(C)c1ccccc12 (centres undefined)	i
Cc1ccc(C2(O)CCN(C(=O)C(N)CC3CCCC3)CC2)nc1 (centres undefined)	-21.5%
O=C(NC1CCCC1)c1ccc2c(c1)N(Cc1ccccc1F)C(=O)c1ccccc1S2	i
Cc1cccc(-c2cccc(NC(=O)C3CCCN(Cc4cnc(C)nc4)C3)c2)c1 (centres undefined)	-21.9%
Cc1ccc(C)c(C(=O)N2CCC3(CC2)NC(=O)N(c2ccc(F)cc2)N3)c1	-14.0%
CN(CCCN1CCOCC1)c1cc(C2CC(N)C2)ncn1 (centres undefined)	-4.7%
COc1ccc(/C=C/c2nc(C#N)c(NCc3ccc(C)cc3)o2)cc1OC	-19.9%
CC(C)C[C@@H]1N[C@H](C(=O)N2CCN(C)CC2)Cc2cn(Cc3cccnc3)c3cccc1c23	-8.3%
Cc1ccc(C(=O)N2CC(Oc3ccc(F)cc3C)C2)cc1	11.2µM*
SMILES	Pf Dd2 inh
c1ccc(Nc2cnc3ccc(N4CCOCC4)nn23)cc1	i
COCCc1noc(-c2ccccc2OC2CN(C(=O)c3cnccn3)C2)n1	49.5%
CC(=O)N1C[C@@H]2CCCN3CCC[C@@H]([C@H]23)[C@H]1CCCC(=O)NCCCN1CCCC1=O	38.3%
COc1ccc(Cn2c(CCC(=O)Nc3cc(C)cc(C)c3)nc3cccnc32)cc1	-20.5%
CCC(Sc1nc2c(sc3ccccc32)c(=O)n1CCc1ccccc1)C(=O)N(CC)CC (centres undefined)	23.9%
COc1ccc(N2CCN(C(=O)CCS(=O)(=O)c3cc(Br)cc4c3N(C(=O)C3CC3)CC4)CC2)cc1	5.01µM*
CCCNC(=O)O[C@@H]1CC[C@]2(C)[C@H](CC[C@@H](O)[C@H]2CC(=O)N2CCCC2)[C@]1(C)CO	0.2%[44.1 µM]
CC(=O)N1CCC(NC[C@H]2C[C@@H]3CCN2C[C@@H]3c2cc(C3CCCC3)nc(C)n2)CC1	i
Cc1cc(=O)n(CC(=O)N2CCN(c3ccccc3F)CC2)c(-c2ccc(F)cc2)n1	28.5%
COc1ccc(CCC(=O)NC2CCc3nn(C)c(=O)n3CC2)cc1OC (centres undefined)	10.8%
Cc1cn2nc(C(=O)Nc3ccc(F)c(C)c3)cc2c(N2CCSCC2)n1	-28.2%
Cn1nc(C2CCN(C(=O)C3CCCO3)CC2)c2c1CCOC2 (centres undefined)	17.0%[5.79 µM]
CC(C)NC(=O)NC1CC2(CCN(Cc3ccc(O)cc3)CC2)c2ccccc21 (centres undefined)	2.82µM*
O=C(Nc1ccccc1)N[C@H]1CO[C@H]2[C@@H]1OC[C@H]2OC(=O)Nc1ccc(Oc2ccccc2)cc1	-8.9%
COC[C@@H]1CN(Cc2ccc(OC)c(OC)c2)C[C@H]1c1ccncc1	-25.3%
CO[C@H]1[C@H](NC(=O)c2cc(C3CC3)[nH]n2)c2ccccc2C12CCNCC2	-16.9%
O=C(O)Cn1nc(-c2ccncc2)nc1C1CCOC1 (centres undefined)	-4.2%
CC#CCn1cc2c3c(cccc31)[C@H](CC(C)C)N[C@H](C(=O)N1CCOCC1)C2	i
CCOc1ccc(C(=O)N2CCc3nc(OCCOC)ccc3C2)cc1OCC	-1.3%
CCc1cc(N2CCCC(C(=O)c3sccc3C)C2)ncn1 (centres undefined)	i
CCN(CC)Cc1cnc2c(C(=O)NC(C)(C)CO)cnn2c1	-8.5%
Cc1ccc(C(=O)Nc2ccc3c(N4CCOCC4)ncnc3c2)cc1C	11.2µM*
O=C(O)c1cccc(-c2cccc(C(F)(F)F)c2)c1	5.0%[44.1 µM]
COCC(=O)N1CCOC[C@H](Oc2cnccn2)C1	30.3%[44.1 µM]
COc1cc(Cl)ccc1C(=O)NC1CCN(c2cc(-c3cccs3)[nH]n2)C1 (centres undefined)	i
SMILES	Pf Dd2 inh
CCC1CCCCN1CCCNC(=O)c1ccc2c(c1)N(Cc1cccc(C)c1)C(=O)c1ccccc1S2(=O)=O (centres undefined)	3.98µM*
CCC(C)NC(=O)c1sc2nc(C)c(C(=O)Nc3ccc(C)cc3C)c(-c3ccccc3Cl)c2c1N (centres undefined)	3.16µM*
COc1cccc(NC(=O)c2cnc(-c3ccc(C)cc3)nc2-c2ccncc2)c1	-23.3%
CCN(CC)[C@H]1[C@@H]2OC[C@@H](O2)[C@@H](NC(=O)Nc2cccc(OC)c2)[C@@H]1O	i
NC(=O)CCN1CCc2onc(-c3ccccc3F)c2C1	5.2%
Cc1nc(-c2cccs2)cc([C@H]2CN3CC[C@H]2C[C@@H]3CNC(=O)N2CCOCC2)n1	i
CCN(CC)CCCNc1oc(/C=C/c2ccc(OC)c(OC)c2)nc1C#N	2.51µM*
O=C(NCCc1noc(-c2ccccc2)n1)c1n[nH]c2ccccc12	-15.9%
CCCNC(=O)NC[C@@H]1C=C(C)[C@H](Cc2nc3nc(OC)ccc3[nH]2)C[C@H]1C(C)C	10µM*
O=[S+]1([O-])NCC2(CCN(CC3CCOCC3)C2)Oc2ncccc21 (centres undefined)	12.9%
COc1ccc(-c2nc3scc(CCNC(=O)Cc4ccc(F)cc4)n3n2)cc1	-12.1%

Screens deposited in PubChem BioAssay by National Center for Advancing Translational Sciences (NCATS).
